Reference: PubChem BioAssay (NCI)
This is part of a sample that, as a whole, favours compounds with a hit. Of some 79,000 tested, about 15% had one in any assay. The source made the active and inactive calls. Cut-off read from the data, not from the text of the source: active = growth inhibition above about 70%; inactive = the rest. Where a SMILES comes first, the peptide text is derived from it. The star is where a group is joined. Boc = CC(C)(C)OC(=O)*; tBu = CC(C)(C)*

What was measured:
[1] = NCI Yeast Anticancer Drug Screen. Data for the rad50 strain (AID 155);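 note: 0% = growth of vehicle-only cultures of the same strain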; settings: S. cerevisiae rad50 strain growth inhibition; at 50.0 µM; stronger effect = higher value
Procedure, shortened: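 Readout: growth inhibition relative to vehicle-treated cultures. Compound exposure was carried out in a genetically defined yeast strain deficient in DNA damage repair.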

[2] = NCI Yeast Anticancer Drug Screen. Data for the mec2-1 strain (AID 157); settings: S. cerevisiae mec2-1 strain, at 50.0 µM, stronger effect = higher value
Procedure, shortened: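 Strain: mec2-1 (DNA repair/cell cycle alteration). Compound exposure, then growth measured; inhibition expressed relative to vehicle.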

[3] = NCI Yeast Anticancer Drug Screen. Data for the sgs1 mgt1 strain (AID 161);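 note: 0% = growth of cultures given vehicle only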; settings: S. cerevisiae sgs1 mgt1 strain, at 50.0 µM, stronger effect = higher value
Procedure, shortened: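 Inhibition of yeast growth, normalised to vehicle-treated controls, is reported for a strain bearing genetic alterations in DNA damage repair.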

[4] = NCI Yeast Anticancer Drug Screen. Data for the cln2 rad14 strain (AID 165);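 note: 0% = growth equal to vehicle treated cultures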; settings: S. cerevisiae cln2 rad14 strain, at 50.0 µM, stronger effect = higher value
Procedure, shortened: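 Compounds are applied to the cln2 rad14 yeast strain, and growth is then compared with that of vehicle-treated cultures to give inhibition.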

[5] = NCI Yeast Anticancer Drug Screen. Data for the bub3 strain (AID 167); settings: S. cerevisiae bub3 mutant strain, at 50.0 µM, stronger effect = higher value
Procedure, shortened: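 Readout: yeast growth inhibition, expressed relative to vehicle-only wells. The test organism is a mutant strain from a panel with lesions in DNA repair or checkpoint genes.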

[6] = NCI Yeast Anticancer Drug Screen. Data for the mlh1 rad18 strain (AID 175); settings: S. cerevisiae mlh1 rad18 strain growth inhibition; at 50.0 µM; stronger effect = higher value
Procedure, shortened: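 Read-out is yeast growth inhibition, calculated against vehicle-only controls. The compound was applied to a strain engineered with DNA damage repair alterations.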

Measured: growth inhibition

Nc1cc2c(cc1Br)-c1ccccc1C2Br (centres undefined)
inactive: [1] -6.35% | [2] -10.9% | [3] 3.7% | [4] 10.7% | [5] 1.25% | [6] 2.7%

CC(C)(C)c1cc2c(OP(c3ccccc3)c3ccccc3)c(c1)Cc1cc(C(C)(C)C)cc(c1OP(c1ccccc1)c1ccccc1)Cc1cc(C(C)(C)C)cc(c1OP(c1ccccc1)c1ccccc1)Cc1cc(C(C)(C)C)cc(c1OP(c1ccccc1)c1ccccc1)C2
inactive: [1] -11.8% | [2] -25.9% | [3] -38.5% | [4] -5.15% | [5] -18.7% | [6] -14.2%

COC(=O)C1C2C=CC(C2)C1C(=O)OC (centres undefined)
inactive: [1] -20.5% | [2] 36.5% | [3] -10.8% | [4] -27.9% | [5] -7.95% | [6] 0.1%

CCC(C(=O)NC(C)c1ccc(-c2ccccc2)cc1)c1ccccc1 (centres undefined)
inactive: [1] 5.1% | [2] 7.55% | [3] 10% | [4] 13.2% | [5] 12.5% | [6] -4.7%

Nc1ccccc1C(=O)Nc1ccccn1
inactive: [1] 4.05% | [2] -1.1% | [3] 0.5% | [4] 5.35% | [5] 0.45% | [6] -6.25%

Cc1ccc(NS(=O)(=O)c2ccc(F)cc2)c(C)c1
inactive: [1] 15.4% | [2] 19.1% | [3] -2% | [4] -14.2% | [5] -0.2% | [6] -9.15%

COCCOCOC(C)(C)CCCCl
inactive: [1] 11.3% | [2] 24% | [3] 21.9% | [4] -5.2% | [5] -2.1% | [6] -20%

Cc1cc(C)c(CC(=O)NCC(=O)NN)c(C)c1
inactive: [1] -7.25% | [2] -24.9% | [3] -17.1% | [4] -13.3% | [5] -12% | [6] -28.8%

CSCSCC(CO)NC(=O)/C(C)=C\c1c(C)[nH]c(=O)[nH]c1=O (centres undefined)
inactive: [1] -3.35% | [2] -2% | [3] -2.35% | [4] -7% | [5] 8.4% | [6] -13.1%

CC(O)C(NC(=O)c1cnc2ccccc2n1)C(=O)O (centres undefined)
inactive: [1] -8.45% | [2] -5.1% | [3] 17.8% | [4] -17.1% | [5] 15.9% | [6] -11.8%

CCOC(=O)N1Cc2cc3ccc(OC)cc3nc2C1
inactive: [1] 6% | [2] -4.15% | [3] -21.1% | [4] -10% | [5] -24.4% | [6] 3.9%

CCCCCCCC(=O)N1CCCC(C)C1 (centres undefined)
inactive: [1] -7.8% | [2] -25.8% | [3] 9.3% | [4] -5.75% | [5] -35.3% | [6] -3.9%

CN(/N=C/c1cccs1)c1ccc([N+](=O)[O-])cc1[N+](=O)[O-]
inactive: [1] -24.7% | [2] -25.5% | [3] 7.05% | [4] -9.35% | [5] -12.8% | [6] -10.8%

C(=N\c1oc(-c2ccccc2)c(-c2ccccc2)c1-c1ccccc1)/c1ccccc1
inactive: [1] 14.4% | [2] -5.15% | [3] -4.85% | [4] 14.3% | [5] 4.2% | [6] 6.2%

O=C(O)Cc1ccccc1Cl
inactive: [1] 24.4% | [2] 32.1% | [3] 6.55% | [4] -23.9% | [5] 14.8% | [6] 17.9%

O=C(Sc1ccccc1)C1OC1c1ccccc1 (centres undefined)
inactive: [2] 28.6% | [3] 22.6% | [4] 60.8% | [5] 63.1%
active: [1] 70.2% | [6] 80.5%

NC(=S)C(=S)NCCO
inactive: [1] 19.2% | [2] 1.7% | [3] -5.7% | [4] -68.2% | [5] -2.7% | [6] -12.1%

Nc1nnc(-c2ccccc2)o1
inactive: [1] 9.85% | [2] -4.8% | [3] 4.05% | [4] -19.9% | [5] 4.8% | [6] 3.35%

CCC1=C(C)C(=O)OC1n1ccc(=O)[nH]c1=O (centres undefined)
inactive: [1] -11.6% | [2] -2.75% | [3] 2.8% | [4] -37% | [5] -5% | [6] -3.5%

N#CNC(=NCCO)NCCO
inactive: [1] 25.8% | [2] 7.3% | [3] -2.25% | [4] 11.3% | [5] -0.35% | [6] 26.6%

CC(=O)OCC(=O)C1(O)C(C)CC2C3CCC4CC(=O)CCC4(C)C3=CCC21C (centres undefined)
inactive: [1] 43.1% | [2] -16.6% | [3] 0.65% | [4] -2.95% | [5] 26.1% | [6] 23.8%

CCOP(=O)(OCC)C(C(=O)OC)C(=O)C(=O)Nc1c(C)cc(Br)cc1C (centres undefined)
inactive: [1] -42.1% | [2] -17.2% | [3] -23.9% | [4] -1.8% | [5] -3.85% | [6] -17.6%

CC(OC(C)(C)C)C(NC(=O)C(N)CCCCNC(=O)OC(C)(C)C)C(=O)NC(Cc1ccccc1)C(=O)O (centres undefined) (H-Lys(Boc)-Thr(tBu)-Phe-OH; configuration not given here)
inactive: [1] -37.3% | [2] -11.6% | [3] -39.4% | [4] -14.8% | [5] -5% | [6] -15%

NC(CSCCC(=O)O)C(=O)O (centres undefined)
inactive: [1] -16.9% | [2] -10.3% | [3] -7.45% | [4] -39.6% | [5] -3.05% | [6] -12.4%

O=C(O)c1cccc2cnccc12
inactive: [1] -40.6% | [2] -17.6% | [3] -26.9% | [4] 1.3% | [5] -13.3% | [6] -8.7%

C[C@@]1(CO)CCc2c(c3ccccc3oc2=O)O1
inactive: [1] 2.2% | [2] 6.45% | [3] 9.55% | [4] 8% | [5] 1.8% | [6] -6.35%

Cc1cc2c(=O)c3ccc(Cl)cc3[nH]c2c(C(N)=O)c1C
inactive: [1] 22.2% | [2] 7.4% | [3] 14.5% | [4] 26.3% | [5] 6.6% | [6] 13.3%

CCSc1n[nH]c(=S)c2nc[nH]c12
inactive: [1] 12.7% | [2] 2.6% | [3] 3.7% | [4] 6.3% | [5] 8.55% | [6] -6.25%

CN(C)CC(Oc1ccccc1)C(=O)c1ccccc1 (centres undefined)
inactive: [1] -3.2% | [2] -10.2% | [3] 29.8% | [4] -26.3% | [5] -16.9% | [6] -5.15%

O/N=C(/Cc1ccccc1)CC(O)(C(F)(F)F)C(F)(F)F
active: [1] 90.8% | [2] 89.5% | [3] 87% | [4] 85.8% | [5] 86.7% | [6] 94.3%

CCOC(=O)CCC(NC(=O)c1ccc(NCc2nc3c([nH]2)c(=O)n(C)c(=O)n3C)cc1)C(=O)OCC (centres undefined)
inactive: [1] 1.95% | [2] 13.3% | [3] 13.6% | [4] 2.6% | [5] -8.75% | [6] 14.4%

COc1ccccc1C(O)(c1ccccc1OC)C1(O)CCCCC1
inactive: [1] -10.2% | [2] -2% | [3] -5% | [4] 13.8% | [5] -0.1% | [6] 1.15%

CCCCCCC(=O)O
inactive: [1] 0.75% | [2] -16.4% | [3] -4.85% | [4] -30.3% | [5] -0.1% | [6] 9.9%

Nc1ncc2c(n1)CSCC2=O
inactive: [1] -9.4% | [2] 27.7% | [3] 14.1% | [4] -2.7% | [5] 16.9% | [6] 12%

Cc1ccc(N=Nc2ccc(O)c(CN(C)C)c2)cc1C
inactive: [1] -26.4% | [2] -29.5% | [3] 48.5% | [4] -11% | [5] 49% | [6] 36.2%

N#C/C(=N\NC(=O)c1cccc(C(=O)N/N=C(\C#N)c2ccccc2Cl)n1)c1ccccc1Cl
inactive: [1] -0.95% | [2] -10.9% | [3] -5.1% | [4] -14.6% | [5] -1.85% | [6] 4.2%

COc1ccc2ccccc2c1
inactive: [1] -21% | [2] -30% | [3] -12.2% | [4] -23.9% | [5] 1.35% | [6] -31.6%

O=C(OC(C[n+]1ccccc1)c1ccccc1)c1ccccc1 (centres undefined)
inactive: [1] -0.55% | [2] -0.9% | [3] 4.5% | [4] 14.5% | [5] -6.4% | [6] 34%

CCc1cc2c(c3c1CCCC3)CC1(Cc3ccc(C(=O)OC)cc3C1)C2 (centres undefined)
inactive: [1] 3.65% | [2] -11.7% | [3] -16.4% | [4] 10.3% | [5] 3.15% | [6] -12.4%
